Experimental data taken from the supplement of paper PMC7724964.

Target: T1, ENAH 9-116 WH1 (domain begin residue: 9, domain end residue: 116), Q8N8S7
T1 chain: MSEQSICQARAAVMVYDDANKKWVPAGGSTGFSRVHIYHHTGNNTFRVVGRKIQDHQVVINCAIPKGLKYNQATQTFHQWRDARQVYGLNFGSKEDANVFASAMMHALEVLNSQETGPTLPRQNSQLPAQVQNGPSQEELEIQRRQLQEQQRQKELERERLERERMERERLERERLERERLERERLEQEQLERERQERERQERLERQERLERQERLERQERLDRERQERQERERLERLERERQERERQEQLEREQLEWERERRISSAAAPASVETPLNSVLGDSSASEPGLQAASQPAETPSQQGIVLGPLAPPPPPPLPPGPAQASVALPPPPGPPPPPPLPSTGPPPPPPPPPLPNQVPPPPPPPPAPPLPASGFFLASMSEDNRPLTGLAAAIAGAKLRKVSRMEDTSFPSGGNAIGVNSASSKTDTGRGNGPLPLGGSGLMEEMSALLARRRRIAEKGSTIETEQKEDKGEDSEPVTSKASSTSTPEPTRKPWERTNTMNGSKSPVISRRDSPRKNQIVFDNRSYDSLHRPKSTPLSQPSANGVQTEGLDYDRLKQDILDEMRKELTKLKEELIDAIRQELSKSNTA
Assay: phage ELISA signal ratio (GST-PRM binding over GST background); higher = stronger binding of peptide-phage to the PRM
Procedure, shortened: (§1)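 Each value is the phage ELISA signal on the glutathione S-transferase (GST)-domain fusion divided by the signal on GST alone. Human peptide recognition domains were expressed in 96-well plates, fused to the C-terminus of GST, and selected against an M13 phage library carrying randomized, cysteine-free, glycine-flanked hexadecapeptides on the gene-8 major coat protein. After five selection rounds, approximately 48 individual clones from rounds 4 and 5 were tested by phage ELISA, and positive clones were sequenced.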

Binder | phage ELISA signal ratio
VTDNAWPYPPVAVSQH | 7.69

Target: T2, DYNLL2 1-89 Dynein_light (domain begin residue: 1, domain end residue: 89), Q96FJ2
T2 chain: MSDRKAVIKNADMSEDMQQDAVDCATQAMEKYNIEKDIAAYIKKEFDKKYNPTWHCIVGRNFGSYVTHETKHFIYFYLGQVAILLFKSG
Assay: as above
Procedure, shortened: as §1

Binder | phage ELISA signal ratio
GQTEFVYKQMPVSGAR | 33
STQTDSNWKMMPDGTV | 34.5
DIFPTYQHFMQQYSSE | 30.3
TQFGETWVNWIPLTIT | 25.9
GTQTDEIFYLREYKSM | 19.2
TQTGFGQAHMETPHSL | 35.8
TEMYEWMADATTNTMW | 28
AMVQTEDDWEMMWEQL | 17.6
TQTEPYKHQDQAHTRG | 26.1
TMTDATLFEVPSYWIT | 31.9
SSTTGDDVLNSLTEMP | 34.4
TQTMSWTGEKPQQWEM | 27
TQTDVISWQEFIFMRP | 36.2
MEMGTQTYKWQEWAFV | 31.3

Target: T3, ESRRG 219-458 Hormone_recep (domain begin residue: 219, domain end residue: 458), P62508
T3 chain: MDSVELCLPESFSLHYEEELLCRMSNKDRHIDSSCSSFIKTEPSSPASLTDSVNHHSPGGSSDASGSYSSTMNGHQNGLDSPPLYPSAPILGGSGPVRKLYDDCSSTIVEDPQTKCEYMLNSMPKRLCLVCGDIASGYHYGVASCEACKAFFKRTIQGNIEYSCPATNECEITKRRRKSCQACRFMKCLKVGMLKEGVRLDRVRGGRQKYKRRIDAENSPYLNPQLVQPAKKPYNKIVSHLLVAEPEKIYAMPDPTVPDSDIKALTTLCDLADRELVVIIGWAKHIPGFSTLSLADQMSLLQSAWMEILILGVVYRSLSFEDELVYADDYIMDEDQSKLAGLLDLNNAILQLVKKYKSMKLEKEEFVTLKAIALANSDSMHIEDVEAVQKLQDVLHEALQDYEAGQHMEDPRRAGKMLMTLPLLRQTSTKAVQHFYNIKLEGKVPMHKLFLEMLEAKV
Assay: as above
Procedure, shortened: as §1

Binder | phage ELISA signal ratio
QYVEEGSWYMLHMYLT | 17.4
SFPFLKMYLDPEPDDV | 11.2

Target: EIF2S1 9-93 S1 (domain begin residue: 9, domain end residue: 93), P05198
Assay: as above
Procedure, shortened: as §1

Sequence of EIF2S1 9-93 S1 (domain begin residue: 9, domain end residue: 93), P05198 (P05198 whole entry): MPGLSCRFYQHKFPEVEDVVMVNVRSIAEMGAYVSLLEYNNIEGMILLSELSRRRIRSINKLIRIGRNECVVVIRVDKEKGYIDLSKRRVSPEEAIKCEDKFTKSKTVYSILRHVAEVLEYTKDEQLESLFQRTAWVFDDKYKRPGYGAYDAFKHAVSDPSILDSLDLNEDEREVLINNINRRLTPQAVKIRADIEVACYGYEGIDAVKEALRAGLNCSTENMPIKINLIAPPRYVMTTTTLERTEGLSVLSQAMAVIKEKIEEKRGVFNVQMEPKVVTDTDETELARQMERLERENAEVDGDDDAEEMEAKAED

Binder | phage ELISA signal ratio
WTWDSEMGIWTLANDI | 20.4
VWVAWSWMHSVQMEAD | 12.3

Target: PABPC1 96-174 RRM_1 (domain begin residue: 96, domain end residue: 174)
Assay: as above
Procedure, shortened: as §1

Binder | phage ELISA signal ratio
WTWDSEMGIWTLANDI | 20.4
VWVAWSWMHSVQMEAD | 12.3

Target: T4, ESR2 263-500 Hormone_recep (domain begin residue: 263, domain end residue: 500), Q92731
T4 chain: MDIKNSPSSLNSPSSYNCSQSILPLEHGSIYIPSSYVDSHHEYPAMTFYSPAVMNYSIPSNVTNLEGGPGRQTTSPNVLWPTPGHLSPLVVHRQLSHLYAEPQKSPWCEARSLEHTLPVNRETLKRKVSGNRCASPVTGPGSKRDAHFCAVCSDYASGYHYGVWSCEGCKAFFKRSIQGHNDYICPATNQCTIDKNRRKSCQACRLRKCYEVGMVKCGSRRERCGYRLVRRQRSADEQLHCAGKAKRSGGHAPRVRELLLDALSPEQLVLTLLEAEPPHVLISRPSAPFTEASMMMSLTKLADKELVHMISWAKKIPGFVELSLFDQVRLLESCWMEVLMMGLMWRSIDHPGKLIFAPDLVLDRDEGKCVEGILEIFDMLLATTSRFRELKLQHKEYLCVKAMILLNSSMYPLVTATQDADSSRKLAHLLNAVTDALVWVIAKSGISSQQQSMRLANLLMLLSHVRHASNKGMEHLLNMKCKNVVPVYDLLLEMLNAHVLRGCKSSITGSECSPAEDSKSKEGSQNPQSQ
Assay: as above
Procedure, shortened: as §1

Binder | phage ELISA signal ratio
GVDVWLWDKQWNMWMP | 25.9

Target: EIF4E 2-217 IF4E (domain begin residue: 2, domain end residue: 217), P06730
Assay: as above
Procedure, shortened: as §1

Sequence of EIF4E 2-217 IF4E (domain begin residue: 2, domain end residue: 217), P06730 (P06730 whole entry): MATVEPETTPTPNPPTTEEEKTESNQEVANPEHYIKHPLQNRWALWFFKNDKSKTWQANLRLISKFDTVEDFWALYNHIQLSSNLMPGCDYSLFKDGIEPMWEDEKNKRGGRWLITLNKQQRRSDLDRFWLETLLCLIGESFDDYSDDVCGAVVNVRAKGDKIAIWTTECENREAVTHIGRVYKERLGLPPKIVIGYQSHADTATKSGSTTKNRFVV

Binder | phage ELISA signal ratio
FLYYYGLSHNWFGDQT | 7.6
SVWWFGQTPYVLWEAS | 7.15
PWSWFTYREQLETENV | 20.1

Target: T5, FKBP3 109-224 FKBP_C (domain begin residue: 109, domain end residue: 224), Q00688
T5 chain: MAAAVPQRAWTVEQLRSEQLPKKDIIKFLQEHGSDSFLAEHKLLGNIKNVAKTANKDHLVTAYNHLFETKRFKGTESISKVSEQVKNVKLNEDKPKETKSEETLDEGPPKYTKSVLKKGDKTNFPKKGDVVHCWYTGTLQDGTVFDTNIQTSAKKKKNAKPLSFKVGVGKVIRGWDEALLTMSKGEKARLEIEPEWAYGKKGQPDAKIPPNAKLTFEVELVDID
Assay: as above
Procedure, shortened: as §1

Binder | phage ELISA signal ratio
WGAGVFLVADPQMEVV | 5
HADLQGLGVFEWQEPV | 12.6

Target: EGFR 334-495 Recep_L_domain (domain begin residue: 334, domain end residue: 495), P00533
Assay: as above
Procedure, shortened: as §1

Binder | phage ELISA signal ratio
QWDFSQMTWWPIEEWK | 13.3

Target: T6, EEF1A2 240-332 GTP_EFTU_D2 (domain begin residue: 240, domain end residue: 332), Q05639
T6 chain: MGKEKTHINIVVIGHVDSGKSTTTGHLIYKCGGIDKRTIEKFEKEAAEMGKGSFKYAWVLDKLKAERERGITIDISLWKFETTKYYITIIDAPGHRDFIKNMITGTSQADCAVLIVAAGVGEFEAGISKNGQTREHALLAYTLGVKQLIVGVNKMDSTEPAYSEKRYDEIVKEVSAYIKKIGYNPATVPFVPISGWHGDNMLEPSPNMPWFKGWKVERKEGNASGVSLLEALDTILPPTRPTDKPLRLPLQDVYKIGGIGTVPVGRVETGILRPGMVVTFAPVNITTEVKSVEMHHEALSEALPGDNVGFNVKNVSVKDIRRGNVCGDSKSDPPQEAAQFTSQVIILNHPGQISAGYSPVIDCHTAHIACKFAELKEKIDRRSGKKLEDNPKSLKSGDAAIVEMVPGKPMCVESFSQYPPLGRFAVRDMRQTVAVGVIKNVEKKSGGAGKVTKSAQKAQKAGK
Assay: as above
Procedure, shortened: as §1

Binder | phage ELISA signal ratio
PWGPYQSFSELDIKHE | 17.3

Target: PCMT1 1-227 PCMT (domain begin residue: 1, domain end residue: 227), P22061
Assay: as above
Procedure, shortened: as §1

Sequence of PCMT1 1-227 PCMT (domain begin residue: 1, domain end residue: 227), P22061 (P22061 whole entry): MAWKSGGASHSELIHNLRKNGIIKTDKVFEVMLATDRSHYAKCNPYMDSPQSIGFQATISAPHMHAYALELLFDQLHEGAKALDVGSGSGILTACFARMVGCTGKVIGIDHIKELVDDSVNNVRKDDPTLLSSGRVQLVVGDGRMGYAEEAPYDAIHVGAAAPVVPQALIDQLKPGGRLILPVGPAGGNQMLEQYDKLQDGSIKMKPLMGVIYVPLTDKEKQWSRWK

Binder | phage ELISA signal ratio
SFPFLKMYLDPEPDDV | 11.2

Target: T7, EEF1A1 244-333 GTP_EFTU_D2 (domain begin residue: 244, domain end residue: 333), P68104
T7 chain: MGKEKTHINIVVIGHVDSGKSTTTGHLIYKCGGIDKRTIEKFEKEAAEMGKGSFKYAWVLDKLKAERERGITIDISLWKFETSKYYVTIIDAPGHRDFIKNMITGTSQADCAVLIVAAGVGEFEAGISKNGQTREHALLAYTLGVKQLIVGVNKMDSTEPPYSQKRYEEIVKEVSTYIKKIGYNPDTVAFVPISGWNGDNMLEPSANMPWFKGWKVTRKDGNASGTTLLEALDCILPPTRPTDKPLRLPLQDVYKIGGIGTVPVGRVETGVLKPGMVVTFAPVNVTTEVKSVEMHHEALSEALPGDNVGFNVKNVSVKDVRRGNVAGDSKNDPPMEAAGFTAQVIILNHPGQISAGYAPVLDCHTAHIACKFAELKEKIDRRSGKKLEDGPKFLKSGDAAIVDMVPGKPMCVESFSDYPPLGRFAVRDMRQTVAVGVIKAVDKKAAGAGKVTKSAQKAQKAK
Assay: as above
Procedure, shortened: as §1

Binder | phage ELISA signal ratio
ATPPQLTAHPNFMMWF | 8.96
